Our source for the Potency values is PubChem BioAssay (NCATS).

Results filed as inconclusive are left out. Calls of active or inactive are those of the source. Calls follow the shape of the dose curve; as a rule, active = well fitted cell-killing curve with a large enough effect; inconclusive = small, poorly fitted or top-dose-only effect, or effect the other way; inactive = flat fitted curve, though single readings scatter.

Holding throughout (assay): Primary qHTS to identify gynecologic anti-cancer compounds using libraries of approved drugs and bioactive compounds (AID 1345084); also: nearly all actives have a fitted effect of over 55% in size
Holding throughout (conditions): Gynecologic cancer cell panel viability, ATPlite luminescence, 48 h; series mostly up to 57.5 µM

The subject of one assay is OV90. Put shortly:
(§1)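 Luminescence from the ATPlite ATP-monitoring reagent indicates viable cell number; lower signal means cytotoxicity. Cells received compound 16 h after seeding and were exposed for 48 h across five concentrations.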

A further assay has as its system PA-1. In short, it runs like this:
as §1

The next assay concerns SKOV3. In short, it runs like this:
as §1

Another assay concerns Tov-21-G. In short, it runs like this:
as §1

The test system of another assay is Tov112D. In short, it runs like this:
as §1
Potency is read from the fitted curve at half-maximal effect.

Consider `CCCc1ccc(OCC(=O)N(Cc2nc(-c3cccnc3)no2)C(C)C)cc1`, for which the Potency entry with OV90, in the assay on PA-1, with SKOV3, in the assay on Tov-21-G and in the assay on Tov112D was “inactive” each time.
In the case of `NCC(CNc1nc(Nc2cccc(NC(=O)N3CCCC3)c2)ncc1I)C(=O)c1cccs1` (stereo unspecified), the Potency result with OV90, with PA-1, in the assay with SKOV3, in the assay on Tov-21-G and with Tov112D was “inactive” throughout.
Regarding `C=C1CC[C@@H](O)[C@]2(C)C[C@H]3OC(=O)C(=C)[C@H]3CC12` (stereo partly specified), the Potency result with OV90, with PA-1, in the assay with SKOV3, in the assay on Tov-21-G and with Tov112D was “inactive” in each case.
Regarding `COc1ccc(C2Oc3c(OC)cc(CCCO)cc3C2COC2OC(CO)C(O)C(O)C2O)cc1OC` (stereo unspecified), the Potency result with OV90, in the assay on PA-1, in the assay with SKOV3, in the assay on Tov-21-G and with Tov112D was “inactive” each time.
Consider `C[C@@H](N[C@H]1CCCC[C@@H]1NC(=O)c1ccc(Cl)cc1)c1cccc2ccccc12`, for which the Potency entry in the assay on OV90, with PA-1 and with Tov-21-G was “inactive” each time. Further, the Potency with SKOV3 is 31.6 µM (active).
Regarding `CNC(=O)c1ccc2c(c1)CCO[C@H]2CCN1CCN(c2ccc(OC)cc2)CC1`, the Potency result with OV90, with PA-1, in the assay with SKOV3, with Tov-21-G and with Tov112D was “inactive” throughout.
For the compound `O=C1COc2nccc(-c3ccccc3F)c2CN1Cc1cc(C(F)(F)F)cc(C(F)(F)F)c1`, the Potency result in the assay on OV90, in the assay with PA-1, in the assay on SKOV3, in the assay on Tov-21-G and with Tov112D was “inactive” each time.
On to `C[C@@]12C(=O)N(c3ccc(C(=O)Nc4cccc5cccnc45)cc3)C(=O)[C@@H]1[C@@H]1C=C[C@H]2C1`, for which the Potency result with OV90, with PA-1, in the assay with SKOV3 and in the assay with Tov-21-G was “inactive” in each case.
Turning to `COc1ccc(S(=O)(=O)Nc2c(C)cc(C)cc2C)cc1`, the Potency result in the assay on OV90, with PA-1, in the assay with SKOV3 and with Tov-21-G was “inactive” in each case.
As for `C=CC(C)(O)CC/C=C(/C)COC(=O)C(C)C1CCC(C)(C=C)O1` (stereo unspecified), the Potency result in the assay with OV90, in the assay on PA-1, in the assay on SKOV3 and in the assay on Tov-21-G was “inactive” each time.
